The full list was thinned out, with hits kept by preference.
ALOX12 inh: Primary qHTS assay for inhibitors of human arachidonate 12S-lipoxygenase (ALOX12): Round 2; 580,000 tested, 1.1% active; purified 12hLO, xylenol orange hydroperoxide absorbance; Polyunsaturated fatty acid lipoxygenase ALOX12 (Homo sapiens), P18054; Potency, µM (highest dose often 108 µM), for the others: at the top dose activity change, negative = inhibition, hits mostly inhibitors; also: potency is read from the fitted curve at half-maximal effect
Target sequence (P18054 whole entry, looked up): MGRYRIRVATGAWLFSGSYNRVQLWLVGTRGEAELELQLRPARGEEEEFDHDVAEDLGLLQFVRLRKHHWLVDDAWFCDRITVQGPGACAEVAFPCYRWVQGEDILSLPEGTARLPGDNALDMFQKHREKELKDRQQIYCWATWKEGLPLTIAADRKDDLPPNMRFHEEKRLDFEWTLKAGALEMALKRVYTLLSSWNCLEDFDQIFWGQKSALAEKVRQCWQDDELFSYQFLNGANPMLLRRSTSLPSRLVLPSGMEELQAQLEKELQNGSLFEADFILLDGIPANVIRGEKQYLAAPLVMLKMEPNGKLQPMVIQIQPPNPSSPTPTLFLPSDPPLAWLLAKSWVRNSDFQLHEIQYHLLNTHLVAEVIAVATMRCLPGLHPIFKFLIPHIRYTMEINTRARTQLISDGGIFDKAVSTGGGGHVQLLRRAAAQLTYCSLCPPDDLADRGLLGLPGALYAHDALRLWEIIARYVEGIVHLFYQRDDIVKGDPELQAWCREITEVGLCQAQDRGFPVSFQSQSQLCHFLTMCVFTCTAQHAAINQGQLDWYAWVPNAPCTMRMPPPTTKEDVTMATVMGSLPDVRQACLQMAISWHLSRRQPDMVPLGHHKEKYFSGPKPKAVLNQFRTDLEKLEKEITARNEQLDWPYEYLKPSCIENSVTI
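Purified human 12hLO at 150 nM in 25 mM Hepes, 0.01% Triton X-100, pH 7.0, preincubated 15 min at room temperature with compound. Reaction started with 40 uM arachidonic acid, 30 min at room temperature. Hydroperoxide measured by Fe-xylenol orange, 573/405 nm absorbance ratio.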
HT1080-NT tox: qHTS for induction of synthetic lethality in tumor cells producing 2HG: qHTS for the HT-1080-NT fibrosarcoma cell line; HT-1080-NT fibrosarcoma viability, CellTiter-Glo ATP luminescence, 48 h; Potency, µM (titrated, usually from 46.1 µM), without a hit: at the top dose activity, negative = less viability, most hits filed as cytotoxic; 360,000 tested, 1.6% active; AID 686970, 2013;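 also: NT is the 2HG producing partner of a matched IDH1 knockdown line; potency is read from the fitted curve at half-maximal effect; 0% = DMSO-treated cells and -100% = media-only wells without cells; nearly all actives have a fitted effect of over 55% in size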
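HT-1080-NT fibrosarcoma cells (2HG-overproducing), 750 cells/well in RPMI with 5% FBS, dosed after 2 h and incubated 48 h at 37C. CellTiter-Glo luminescence normalized to DMSO and no-cell wells; concentration-response curves fitted and classed.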
DT40 TDP1 CPT: qHTS for Inhibitors of human tyrosyl-DNA phosphodiesterase 1 (TDP1): qHTS in cells in presence of CPT | 420,000 tested, 12% active | Potency, µM (top dose mostly 46.2 µM), for the others: at the top dose activity change, negative = growth inhibition, usual class: inhibitors | AID 686979, 2013 | chicken DT40 Tdp1-/-;hTDP1 cells + 20 nM CPT, ATP luminescence, 48 h; also: potency is read from the fitted curve at half-maximal effect; nearly all actives have a fitted effect of over 55% in size
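Chicken DT40 Tdp1-/- cells complemented with human TDP1, 400 cells/well, exposed to compounds plus 20 nM camptothecin for at least 48 h at 37 C; viability read as ATP content by CellTiter-Glo luminescence.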
HT1080 IDH1KD tx: qHTS for induction of synthetic lethality in tumor cells producing 2HG: qHTS for the HT-1080-IDH1KD cell line; HT-1080 IDH1 knockdown viability, ATP luminescence, 48 h; Potency, µM (series often up to 46.1 µM), for the others: at the highest dose activity, negative = toxicity, usual class: cytotoxic; 360,000 tested, 2% active; AID 686971, 2013;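 also: potency is read from the fitted curve at half-maximal effect; 0% = DMSO wells and -100% = cell-free medium wells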
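Using the IDH1-knockdown HT-1080 line run in the same batch and compound series as the NT line, viability after 48 h at 37 °C was determined by CellTiter-Glo luminescence and expressed as % activity.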
IL1B secr inh: qHTS for Inhibitors of Inflammasome Signaling: IL-1-beta AlphaLISA Primary Screen | activity change, % at 57.5 µM | AID 743279, 2014 | 360,000 tested, 4.7% active | THP-1 LPS/ATP IL-1B secretion, AlphaLISA, 16 h; stronger effect = lower value; in the data active = activity change below about -50%; inconclusive = mostly about -30% to -49%
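THP-1 cells pretreated 1 hr with compounds (up to 57.5 uM final), then stimulated with LPS (250 ng/mL final) plus ATP (1.25 mM final); secreted IL-1B measured by AlphaLISA after 16 hr, decreased signal indicating inhibition.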
TDP1 cell noCPT: qHTS for Inhibitors of human tyrosyl-DNA phosphodiesterase 1 (TDP1): qHTS in cells in absence of CPT | DT40 Tdp1-/- hTDP1 cells, no CPT, ATP luminescence, 48 h | Potency, µM (titrated, usually from 46.2 µM), without a hit: at the top dose activity change, negative = growth inhibition, actives largely listed as inhibitors | 420,000 tested, 15% active; also: potency is read from the fitted curve at half-maximal effect; nearly all actives have a fitted effect of over 55% in size
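Camptothecin absent (DMSO only). Human TDP1-complemented DT40 knockout cells, 400 cells/well, 37 °C for minimum 48 hr; ATP measured via CellTiter-Glo, 30 min dark incubation, luminescence.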
An asterisk follows results filed as active; i = inactive; ? = inconclusive; . = no result shown; [ ] = dose if it differs, or a comment. Unless noted, calls follow the shape of the dose curve; as a rule, active = well fitted curve in the direction sought with a large enough effect; inconclusive = small, poorly fitted or top-dose-only effect, or another doubt; inactive = no such curve, though single readings can be large; an effect the other way counts as inactive or inconclusive. Unless noted, % is scaled to controls: 0 for no effect and ±100 for the full control effect.

SMILES | ALOX12 inh | HT1080-NT tox | DT40 TDP1 CPT | HT1080 IDH1KD tx | IL1B secr inh | TDP1 cell noCPT
COc1ccc(-n2cc(CNCc3cnc4ccccn34)c(-c3cccc(F)c3)n2)cc1 | -1% | ? | ? | 0% | -73* | ?
CCOC(=O)C1(CC2CC2)CCN(Cc2cn(C)c3ccccc23)CC1 | -16% | -30% | 21µM* | ? | -82* | 18µM*
COc1ccc(CN2CCCC23Cc2ccccc2CNC3=O)c(OC)n1 (configuration not stated) | 9%[6.33 µM] | . | . | . | . | .
COc1cccc(NC(=O)CSc2cc(C)c3ccccc3n2)c1 | -24% | . | ? | . | . | ?
CC(=O)OCC1(C)CN(c2ccccc2)N(C(C)=O)C1=O (configuration not stated) | -15% | 21µM* | ? | ? | 12 | 21µM*
O=C(/C=C/c1ccco1)NC(=S)Nc1ccccc1O | ? | -30% | ? | -30% | -19 | 18µM*
COc1ccc(S(=O)(=O)NC(CC(C)C)C(=O)NC(C)c2cccs2)cc1 (configuration not stated) | 2% | -2% | -20% | 16% | 8 | -6%
COc1ccccc1NC(=S)NC1CCCCCC1 | ? | 30% | ? | 2% | -3 | 18µM*
O=c1c2ccccc2c(-c2cccs2)nn1CC(O)COCc1ccc(Cl)cc1 (configuration not stated) | 23% | . | . | . | . | .
COCCCNC(=S)N1CCN(c2ccc([N+](=O)[O-])cc2)CC1 | -17% | 10% | 16µM* | 0% | 0 | 8.2µM*
COC(=O)N/N=C/c1cc([N+](=O)[O-])cc(Br)c1O | 10% | -29% | -29% | -7% | 0 | ?
O=C(NC1CCCCC1)C1CCN(c2cn[nH]c(=O)c2)C1 (configuration not stated) | 6% | . | . | . | . | .
Cc1ccc(C2Cn3nnc(C(=O)N4CCC(C(=O)NCC(C)c5ccccc5)CC4)c3CO2)cc1 (configuration not stated) | -6% | . | . | . | . | .
Cc1ccccc1OCC(=O)Nc1ccc(N2CCN(S(C)(=O)=O)CC2)cc1 | -22% | 14% | -8% | 11% | -5 | -27%
CCC(C)Oc1ccc(C(=O)NCc2cccs2)cc1 (configuration not stated) | 2% | . | . | . | . | .
S=C(NNC(=S)Nc1ccccc1)Nc1ccccc1 | ? | 5% | 3.7µM* | 4% | ? | 3.3µM*
CCOC(=O)c1cc(-c2ccc(C)cc2)n(CCC(=O)N2CCN(c3ccccn3)CC2)c1C | ? | 4% | 23µM* | 4% | -56* | 23µM*
NC(=O)c1nc(CNC(=O)CC(c2ccccc2)c2cccc(Cl)c2)no1 (configuration not stated) | 64% | . | . | . | . | .
COC(=O)c1ccccc1S(=O)(=O)N1CCC(C(=O)Nc2ccc(N3CCOCC3)cc2)CC1 | 133% | -1% | 1% | 0% | ? | -12%
CC1=C(C(=O)Nc2ccccc2C)C(c2cccs2)n2nc(SCc3cc(C)ccc3C)nc2N1 (configuration not stated) | ? | . | ? | . | . | 5.8µM*
COc1ccc(CC(=O)NC2CCN(c3cc(-c4ccc(Cl)cc4)[nH]n3)CC2)cc1OC | -1% | . | . | . | . | .
Clc1cccc(N2CCN(c3c4c(nc5nncn35)CCC4)CC2)c1 | -29% | . | 18µM* | . | . | 7.3µM*
O=C(c1ccc(Cl)c(Cl)c1)N1CCC(=O)N([C@H](COCc2ccccc2)Cc2ccccc2)CC1 | ? | ? | 21µM* | ? | -13 | 18µM*
CCN(CC)CCCNC(=O)c1ccc2c(Cl)c3c(nc2c1)CCCC3 | -18% | 23µM* | 26µM* | 29µM* | . | 16µM*
Cc1ccc(C)c(Cn2c3ccccc3c3cnn(CC(=O)NCCCc4ccccc4)c(=O)c32)c1 | -28% | . | ? | . | . | 9.2µM*
SMILES | ALOX12 inh | HT1080-NT tox | DT40 TDP1 CPT | HT1080 IDH1KD tx | IL1B secr inh | TDP1 cell noCPT
CCc1ccc(CN(C(=O)c2cc(=O)c3ccc(C)cc3o2)C2CCS(=O)(=O)C2)cc1 (configuration not stated) | -66% | . | 16µM* | . | . | ?
O=C(CCCn1c(=O)[nH]c2ccsc2c1=O)N1CCN(c2ccc(Cl)cc2)CC1 | -4% | . | ? | . | . | ?
O=C(c1ccc(C(F)(F)F)cc1)N1CCN2C(=O)N(Cc3ccc(F)cc3)C[C@H]2C1 | 5%[176 µM] | . | . | . | . | .
CCCn1nc(C(=O)Nc2cccc(C)c2C)c2ccccc2c1=O | -7% | . | . | . | . | .
Clc1cccc(CN2CCc3c([nH]c4ccccc34)C2)c1 | i | ? | ? | ? | -98* | ?
Cc1cccc(C)c1Nc1n[nH]c(=S)s1 | ? | 3% | 0% | 13% | 37 | ?
CCN(c1ccccc1)S(=O)(=O)c1ccc(OC)c(NC(=O)CCc2nc3ccccc3c(=O)[nH]2)c1 | -16% | -9% | 18µM* | -10% | 7 | 15µM*
Cc1cccc(Cn2c(=O)n(-c3cc(C)cc(C)c3)c(=O)c3oc4ccccc4c32)c1 | 0% | . | 8.2µM* | . | . | 12µM*
Cc1ccccc1NC(=O)CNC(=O)c1ccc(C(F)(F)F)cc1 | -27% | 1% | 0% | 11% | 23 | -3%
CC(C)Oc1ccccc1NC(=O)CSc1nccn1C | 19% | 14% | -10% | 15% | 0 | -13%
CC1CCCC(NC(C(=O)NC2CC2)c2ccccc2)C1C (configuration not stated) | 4% | . | . | . | . | .
Cc1cc(NC(=O)NCCNc2ccc(C#N)cn2)n(-c2ccccc2)n1 | 24% | . | . | . | . | .
CCn1c(CC2C(=O)N(C)c3ccccc32)nc2ccccc2c1=O (configuration not stated) | -18% | . | 3% | . | . | -13%
CCOC(=O)C1=C(CSc2nc(CC)c(C)cc2C#N)OC(N)=C(C#N)C1c1ccc(OC)cc1 (configuration not stated) | -24% | -1% | ? | 7% | 5 | 16µM*
CCCCc1cc(=O)oc2cc(O)cc(O)c12 | ? | -20% | 3% | -12% | 36 | 9.2µM*
COc1ccc(C2=NN(C(=O)CN3CCCCC3)C(c3ccc(C)cc3)C2)cc1 (configuration not stated) | -2% | 0% | ? | -17% | -87* | ?
O=C1CCCN1CCC12CC3CC(CC(C3)C1)C2 | 468% | 0% | ? | -3% | 78 | 21µM*
O=C(NC1CCCCC1)c1ccc2ccccc2c1 | 14% | -2% | -20% | -9% | -17 | ?

Assay outcomes as filed in PubChem.
